Drawing on PMC11062922 (Nature Chemical Biology, 2023), this text covers potency estimated from few doses for seven molecules.

Read-outs that look alike come from different tables or passages of the source.

One test concerns AAK1. On the set-up: species or system human, MV4-11 + K-562 + COLO205 + SK-N-BE2 + OVCAR-8. Particulars: read-out: apparent Kd, n = 1.
A further test concerns BMP2K. On the set-up: species or system human, MV4-11 + K-562 + COLO205 + SK-N-BE2 + OVCAR-8. The conditions noted are these: read-out: apparent Kd, n = 1.
A further test deals with FLT4. On the set-up: species or system human, MV4-11 + K-562 + COLO205 + SK-N-BE2 + OVCAR-8. Particulars: read-out: apparent Kd, n = 1.
A further test concerns the target Q6ZSR9 (human, UniProt Q6ZSR9). Also on record: species or system MV4-11 + K-562 + COLO205 + SK-N-BE2 + OVCAR-8. The conditions noted are these: read-out: apparent Kd, n = 1.
Another test has as its system RET. On the set-up: species or system human, MV4-11 + K-562 + COLO205 + SK-N-BE2 + OVCAR-8. Particulars: read-out: apparent Kd, n = 1.
Another test deals with CLK1. Also on record: species or system human, MV4-11 + K-562 + COLO205 + SK-N-BE2 + OVCAR-8. Particulars: read-out: apparent Kd, n = 1.
The subject of the next test is CSNK2A1;CSNK2A3. On the set-up: species or system human, MV4-11 + K-562 + COLO205 + SK-N-BE2 + OVCAR-8. The conditions noted are these: read-out: apparent Kd, n = 1.
The test system of another test is CSNK2A2. Also on record: species or system human, MV4-11 + K-562 + COLO205 + SK-N-BE2 + OVCAR-8. The conditions noted are these: read-out: apparent Kd, n = 1.
A further test concerns GAK. On the set-up: species or system human, MV4-11 + K-562 + COLO205 + SK-N-BE2 + OVCAR-8. Particulars: read-out: apparent Kd, n = 1.
The next test deals with GSK3A. On the set-up: species or system human, MV4-11 + K-562 + COLO205 + SK-N-BE2 + OVCAR-8. The conditions noted are these: read-out: apparent Kd; compound concentrations:100 nM and 1000 nM (sheet 'Samples'); n = 1.
A further test relates to GSK3B. On the set-up: species or system human, MV4-11 + K-562 + COLO205 + SK-N-BE2 + OVCAR-8. The conditions noted are these: read-out: apparent Kd; compound concentrations:100 nM and 1000 nM (sheet 'Samples'); n = 1.
For a further test, the system named is PAK4. Also on record: species or system human, MV4-11 + K-562 + COLO205 + SK-N-BE2 + OVCAR-8. The conditions noted are these: read-out: apparent Kd; compound concentrations:100 nM and 1000 nM (sheet 'Samples'); n = 1.
In another test the test system is PKN3. Also on record: species or system human, MV4-11 + K-562 + COLO205 + SK-N-BE2 + OVCAR-8. The conditions noted are these: read-out: apparent Kd; compound concentrations:100 nM and 1000 nM (sheet 'Samples'); n = 1.
Another test concerns PRKAG1. Also on record: species or system human, MV4-11 + K-562 + COLO205 + SK-N-BE2 + OVCAR-8. Particulars: read-out: apparent Kd; compound concentrations:100 nM and 1000 nM (sheet 'Samples'); n = 1.
The next test concerns SIK2. On the set-up: species or system human, MV4-11 + K-562 + COLO205 + SK-N-BE2 + OVCAR-8. Particulars: read-out: apparent Kd; compound concentrations:100 nM and 1000 nM (sheet 'Samples'); n = 1.
The subject of another test is CLK4. On the set-up: species or system human, MV4-11 + K-562 + COLO205 + SK-N-BE2 + OVCAR-8. Particulars: read-out: apparent Kd, n = 1.
Another test has as its system MELK. Also on record: species or system human, MV4-11 + K-562 + COLO205 + SK-N-BE2 + OVCAR-8. The conditions noted are these: read-out: apparent Kd; compound concentrations:100 nM and 1000 nM (sheet 'Samples'); n = 1.
The mark [1] stands for this setting: compound concentrations:100 nM and 1000 nM (sheet 'Samples').

Q6ZSR9, sequence (Q6ZSR9 whole entry, looked up): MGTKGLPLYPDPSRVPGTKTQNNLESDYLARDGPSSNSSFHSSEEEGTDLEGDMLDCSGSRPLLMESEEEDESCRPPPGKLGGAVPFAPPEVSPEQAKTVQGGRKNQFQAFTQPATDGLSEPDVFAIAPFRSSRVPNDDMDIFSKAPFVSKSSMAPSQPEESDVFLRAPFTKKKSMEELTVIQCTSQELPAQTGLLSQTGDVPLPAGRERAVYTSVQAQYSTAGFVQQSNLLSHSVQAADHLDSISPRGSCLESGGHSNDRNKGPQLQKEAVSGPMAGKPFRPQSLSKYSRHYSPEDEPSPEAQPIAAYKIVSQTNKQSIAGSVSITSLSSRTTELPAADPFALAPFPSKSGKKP

Regarding `CN(c1ccc(NC(=O)NCCN2CCOCC2)cc1)c1ccnc(Nc2ccc(CS(C)(=O)=O)cc2)n1.Cl` [GW830365A], the potency estimated from few doses with AAK1 (compound concentrations: 100 nM and 1000 nM (sheet 'Samples'), CATDS: 5.9294254337115E-2) was 785 nM; in the test on BMP2K (compound concentrations: 100 nM and 1000 nM (sheet 'Samples'), CATDS: 5.1935568412460401E-2) it was 1150 nM; with FLT4 (compound concentrations: 100 nM and 1000 nM (sheet 'Samples'), CATDS: 0.17294643484613401), 109 nM; in the test with Q6ZSR9 (compound concentrations: 100 nM and 1000 nM (sheet 'Samples'), CATDS: 5.6296915490776901E-2), 904 nM; with RET (compound concentrations: 100 nM and 1000 nM (sheet 'Samples'), CATDS: 9.0906950139660506E-2) it was 308 nM.
For the molecule `CC(=O)N[C@@H](Cc1ccc(OP(=O)(O)O)cc1)C(=O)N[C@H]1CCC(=O)N2CCC[C@@H](C(=O)NCc3ccc(Cl)cc3)N2C1=O` [RO0325308-000], the potency estimated from few doses in the test on AAK1 (setting [1]) was 737 nM; in the test with BMP2K (setting [1]), 1480 nM; in the test with CLK1 (setting [1]), 60.4 nM; with CSNK2A1;CSNK2A3 (setting [1]), 1430 nM; in the test with CSNK2A2 (setting [1]), 1780 nM; with FLT4 (setting [1]) it was 28.4 nM. The potency estimated from few doses in the test on GAK (setting [1]) was 59.4 nM; in the test on GSK3A, 59 nM; in the test on GSK3B it was 60.7 nM; with PAK4 it was 1170 nM; with PKN3, 152 nM; with PRKAG1, 523 nM. For the same molecule, the potency estimated from few doses with Q6ZSR9 (setting [1]) is 1030 nM; in the test with RET (setting [1]), 876 nM; in the test on SIK2, 943 nM.
As for `CN(C)CC(O)COc1ccc(Nc2nccc(-c3cnn4nc(N5CCOCC5)ccc34)n2)cc1` (stereo not shown) [GW767488X], the potency estimated from few doses was 23.6 nM in the test on AAK1 (setting [1]); 180 nM in the test on BMP2K (setting [1]); 54.1 nM in the test on CLK1 (setting [1]); 34.2 nM in the test with CLK4 (setting [1]); 105 nM in the test on CSNK2A1;CSNK2A3 (setting [1]); 57.1 nM in the test on CSNK2A2 (setting [1]). Also, the figures for the potency estimated from few doses with GAK (setting [1]), in the test with MELK and with Q6ZSR9 (setting [1]) were 378 nM, 1490 nM and 29.6 nM, respectively.
On to `CCCc1cc(N2CCCN(C)CC2)nc2sc3c(N)ncnc3c12` [BI00604564], for which the potency estimated from few doses is 1990 nM with AAK1 (compound concentrations: 100 nM and 1000 nM (sheet 'Samples'), CATDS: 0.13729874027545599); 516 nM with GAK (compound concentrations: 100 nM and 1000 nM (sheet 'Samples'), CATDS: 0.27765104438225702); 1310 nM with Q6ZSR9 (compound concentrations: 100 nM and 1000 nM (sheet 'Samples'), CATDS: 0.16382983501134099).
For the molecule `CS(=O)(=O)Nc1cccc(-c2ccc3c(NC(=O)C4CC4)n[nH]c3c2)c1` [SB-742864], the potency estimated from few doses in the test with AAK1 (compound concentrations: 100 nM and 1000 nM (sheet 'Samples'), CATDS: 0.116591298752119) was 1410 nM; in the test with BMP2K (compound concentrations: 100 nM and 1000 nM (sheet 'Samples'), CATDS: 0.11349645370011199), 1510 nM; with Q6ZSR9 (compound concentrations: 100 nM and 1000 nM (sheet 'Samples'), CATDS: 0.100041705724795), 2110 nM.
Turning to `O=C1N=C(NCc2cccs2)O/C1=C\c1ccc2ncccc2c1` [RO4624208-000], the potency estimated from few doses is 135 nM in the test on AAK1 (compound concentrations: 100 nM and 1000 nM (sheet 'Samples'), CATDS: 0.10731748351682301); 1920 nM with BMP2K (compound concentrations: 100 nM and 1000 nM (sheet 'Samples'), CATDS: 4.6084247955460698E-2); 23.7 nM in the test with CLK1 (compound concentrations: 100 nM and 1000 nM (sheet 'Samples'), CATDS: 0.227495449578137); 4.27 nM with CLK4 (compound concentrations: 100 nM and 1000 nM (sheet 'Samples'), CATDS: 0.59916054369274396); 629 nM in the test with CSNK2A1;CSNK2A3 (compound concentrations: 100 nM and 1000 nM (sheet 'Samples'), CATDS: 6.2614032961525998E-2); 590 nM in the test with CSNK2A2 (compound concentrations: 100 nM and 1000 nM (sheet 'Samples'), CATDS: 6.3902524713508005E-2). For the same molecule, in the test with Q6ZSR9 (compound concentrations: 100 nM and 1000 nM (sheet 'Samples'), CATDS: 0.11947964791327), the potency estimated from few doses was 103 nM.
In the case of `FC(F)(F)c1ccc(-c2ncn(CCCN3CCOCC3)c2-c2ccncc2)cc1` [SB-217780], the potency estimated from few doses in the test on AAK1 (compound concentrations: 100 nM and 1000 nM (sheet 'Samples'), CATDS: 0.194449602003399) is 1890 nM.
